# GRIN3A LBD mod: binders of NR3A ligand-binding domain, primary screen, biophysical, differential scanning fluorimetry, uHTS. actives 2.5% (n = 340,000). NR3A LBD differential scanning fluorimetry, Tm shift; 0% = protein alone, 100% = glycine-bound protein. Tm shift relative to glycine control, % at 25 µM. AID 1259313, 2017;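 active = melting temperature shift of at least 10% of the positive control shift, at one fixed dose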
# UBC13 inh: UBC13 polyubiquitin chain formation inhibitors, primary screen, biochemical, TR-FRET, uHTS; AID 485273, 2010; Ubiquitin-conjugating enzyme E2 N (Homo sapiens), P61088; actives 0.47% (n = 330,000); inhibition, % at 20 µM; in the data active = inhibition above about 45%, passing the limit was not always enough
# UBC9 SUMO inh: inhibitors of in vitro SUMOylation cascade, primary screen, biochemical, HTRF, uHTS; SUMO-conjugating enzyme UBC9 (Homo sapiens), P63279; HTRF SUMOylation assay, SAE1/SAE2 + UBC9; inhibition, % at 35 µM; actives 0.36% (n = 290,000); AID 2006, 2009; in the data active = inhibition above about 50%, passing the limit was not always enough
# HGIII-sPLA2 inh: human group III sPLA2 inhibitors, primary screen, biochemical, QFRET, BODIPY PC-A2 liposome substrate | actives 0.56% (n = 370,000) | QFRET BODIPY PC-A2 liposome hydrolysis, fluorescence | AID 743126, 2013 | Group 3 secretory phospholipase A2 (Homo sapiens), Q9NZ20 | inhibition, % at 12.2 µM;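 active = inhibition above mean plus 3 SD of compounds lying within the high and low control bounds, cut at about 19% in these data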;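 note: 0% = median of test compound wells and 100% = no enzyme DMSO wells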
# Target sequence (Q9NZ20 whole entry, looked up): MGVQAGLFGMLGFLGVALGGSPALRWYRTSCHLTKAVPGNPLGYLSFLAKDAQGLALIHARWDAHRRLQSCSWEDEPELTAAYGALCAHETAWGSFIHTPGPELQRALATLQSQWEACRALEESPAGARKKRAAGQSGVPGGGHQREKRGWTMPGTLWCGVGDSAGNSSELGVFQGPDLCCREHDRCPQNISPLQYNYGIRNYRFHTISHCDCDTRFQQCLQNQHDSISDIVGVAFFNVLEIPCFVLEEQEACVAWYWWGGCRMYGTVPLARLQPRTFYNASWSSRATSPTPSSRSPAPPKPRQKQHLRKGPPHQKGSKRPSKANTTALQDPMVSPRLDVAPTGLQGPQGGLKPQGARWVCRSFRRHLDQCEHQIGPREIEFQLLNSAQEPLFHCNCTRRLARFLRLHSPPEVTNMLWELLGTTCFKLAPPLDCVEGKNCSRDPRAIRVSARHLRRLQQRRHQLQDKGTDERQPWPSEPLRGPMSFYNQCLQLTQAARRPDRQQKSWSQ
# * hit, by the source's call; / = no result shown. Most compounds without a hit are left out; they make up all but 3.3% or so of the library.
SMILES,GRIN3A LBD mod,UBC13 inh,UBC9 SUMO inh,HGIII-sPLA2 inh
C#CCOCCOCCOCCNc1nc(N2CCN(C(=O)CCCCCCCCCCNC(=O)[C@H](CO)n3cc(CCCCCN)nn3)CC2)nc(N2CCN(C(=O)CCCCCCCCCCNC(=O)[C@H](CCCN=C(N)N)n3cc(C[C@@H](C)CC)nn3)CC2)n1,/,128.6*,/,/
CCc1ccc2c(c1)/C(=N/N(C)C(=S)NC)C(=O)N2,13.1*,-8.9,-5.3,5.5
COC(=O)CCCCC1SCC(NC(=O)OC)C1NC(=O)OC (configuration not stated),0.1,2.5,14.2,4.4
COc1ccc(OCC(=O)Nc2ccc(NC(=O)c3cccs3)cc2)cc1,32.3*,3.3,13.1,-0.3
O=C1C(=O)N(Cc2ccc(-c3ccc(F)nc3)cc2)c2ccc(OC(F)(F)F)cc21,/,/,/,15.4
Cc1cccc(NC(=O)c2ccc(-c3ccccc3[N+](=O)[O-])o2)c1,27.2*,-11.6,19.7,-8.3
COc1cc(NC(=O)c2ccccc2)ccc1NC(=O)c1cc2ccccc2o1,1.6,0.1,6.3,6.4
Cc1nc2ccccn2c1C(=O)NNC(=S)Nc1ccc(Cl)cc1,-10.2,-0.9,13.7,13.8
Clc1ccc(-c2csc(Nc3cccnc3)n2)cc1,14.6*,8.6,2.8,9.9
Nc1ccc(N2CCOCC2)c2nonc12,-0.7,-49.4,98.9*,5.1
O=C(Nc1cc(Cl)cc(Cl)c1)c1cccc(OC(F)F)c1,25.5*,-7.9,0.2,-22.8
COc1ccc(C(=O)/C=C\c2ccc(NC(=O)c3cccs3)cc2)cc1,23.0*,3.3,-11.6,1.0
O=C(Nc1ccc(NC(=O)c2cccs2)cn1)c1ccccc1,13.6*,4.3,14.2,5.4
Oc1ccc(C=NN=C2c3ccccc3-c3ccccc32)c(O)c1,23.1*,/,/,-24.1
CCOC(=O)CC[C@@H]1CC[C@]2(CCCN(C(=O)C(C)(C)C)C2)O1,/,/,/,6.4
S=C(Nc1cccc(Cl)c1)OC1CCC12CCC(c1ccccc1)CC2 (configuration not stated),/,/,/,-0.7
Cc1nc(-c2ccccc2)nc2[nH]ccc(=O)c12,10.0*,4.6,17.5,-4.4
C#CCNC(=O)C[C@H]1C[C@@]2(C(=O)OC)C(=C[C@H](C(C)C)O[C@@H]2C2CC2)N(Cc2cccc3ccccc23)C1=O,/,/,/,-9.5
C#CCN1CC(N(C)CCOC(=O)c2ccc([N+](=O)[O-])cc2)CS1(=O)=O (configuration not stated),/,/,/,-4.4
C=CCN1C(=O)[C@H](CC(=O)NCCC(C)C)[C@@]2(C(=O)OCC)CCCC=C12,/,/,/,-1.7
CCN(CC)CCNC(=O)c1cn(-c2ccccc2)nc1-c1cccs1,1.1,9.3,9.9,4.7
NC(=S)N/N=C/c1ccc2ccccc2c1,17.6*,-22.6,4.4,17.1
O=C(Nn1c(O)c(C=C2N=c3ccccc3=N2)sc1=S)c1cccc(Cl)c1,28.9*,-48.2,27.4,-3.7
CCN(CC)c1ccc(C=C2C(=O)OC3(CCCC3)OC2=O)cc1,23.2*,-73.5,4.2,-1.2
CN(/N=C/c1ccccc1Cl)c1ncc(Cl)cc1C(F)(F)F,-1.0,-2.0,5.8,13.6
SMILES,GRIN3A LBD mod,UBC13 inh,UBC9 SUMO inh,HGIII-sPLA2 inh
CCn1c2ccccc2c2cc(NC(=O)COC(=O)c3cccc(OC)c3)ccc21,/,/,/,8.6
CCc1ccc(OCC(=O)NNC(=S)NC(=O)C2CCCCC2)c(Br)c1,-12.9,-20.0,-5.3,-4.1
Clc1ccc(CSc2nnc(-c3c[nH]c4ccccc34)o2)cc1,26.5*,6.1,-17.2,-3.8
Cc1ccc2c(c1)N(CCCC(=O)N(C)Cc1ccccc1Cl)C(=O)CO2,/,/,/,-6.7
O=C(NC1CCCCN(Cc2cccc(Cl)c2)C1=O)c1cccs1 (configuration not stated),/,/,/,6.6
CCOC(=O)c1ccc(NC(=O)CC2S/C(=N/N=C/c3c[nH]c4ccccc34)NC2=O)cc1 (configuration not stated),29.1*,3.3,2.4,-65.7
O=C(CN1C(=O)S/C(=C\c2ccc(-c3cc(C(=O)O)ccc3Cl)o2)C1=O)Nc1ccc2c(c1)OCO2,/,-16.9,83.9*,-14.6
Cc1cc(C)n2nc(C(=O)N/N=C/c3cccc(Cl)c3)nc2n1,12.1*,-9.8,-5.0,-0.5
CC1(C)CC(=O)C=C(NC2CCCCCC2)C1,10.7*,8.0,5.8,6.1
COC(=O)C1CN(Cc2ccccc2)CCS(=O)(=O)N1Cc1ccccc1 (configuration not stated),/,/,/,-1.8
O=c1[nH]c2ccccc2nc1/C=C/c1ccccc1,0.9,5.6,13.6,-7.5
Cc1cc(C)nc(NS(=O)(=O)c2ccc(NC(=O)c3cc(-c4ccccc4)nc4ccccc34)cc2)n1,19.0*,9.6,2.8,-60.3
COc1ccc(NS(=O)(=O)c2cc(Br)cc3c2N(C(C)=O)CC3)cc1,35.2*,-4.1,4.1,6.8
Cc1cccc(NC(=O)NNC(=O)c2cc3ccccc3cc2O)c1C,-2.0,2.9,14.1,17.3
Fc1ccc(-c2csc3ncnc(N4CCc5ccccc5C4)c23)cc1,10.7*,2.1,-15.0,2.5
CS(=O)(=O)Nc1ccc(C(=O)Nc2ccccc2Cl)cc1,0.7,-2.7,7.3,-2.3
COC(=O)c1ccc(NC(=O)CCN2CCN(CCC(=O)Nc3ccc(C(=O)OC)cc3)CC2)cc1,1.4,-4.1,11.2,-6.9
CN1CC=C2C(C#N)=C(N)C(C#N)(C#N)[C@H](c3ccoc3)[C@H]2C1,-3.5,-23.5,87.5*,/
O=C(Nc1ccc2c(c1)OCCO2)c1cccs1,20.2*,2.9,29.7,-0.5
CN(CCCC[C@H](CNCc1ccc(-c2ccccc2)cc1)N1C[C@H](c2ccccc2)N(CCc2ccc(Cl)c(Cl)c2)C(=O)C1=O)Cc1ccc(-c2ccccc2)cc1,/,/,-0.9,/
CCCCNC(=O)C[C@@H]1C[C@]2(C(=O)OCC)CCC3=C2N(CCC3)C1=O,/,/,/,-0.2
O=C(NCc1ccccc1)c1sc(=S)n2c1[nH]c(=O)c1ccccc12,11.7*,-12.3,3.7,-3.0
O=S(=O)(Nc1ccc(-c2nnc(SCc3ccc(Cl)cc3)o2)cc1)c1ccccc1,13.6*,-24.1,-24.7,-75.3
COC(=O)C12CCCN1C1C(=O)N(Cc3ccc(C(N)=O)cc3)CC1C2 (configuration not stated),/,/,/,6.6
O=C(COC(=O)c1ccc2[nH]c3c(c2c1)CCCC3)Nc1ccccc1Cl,12.6*,13.5,16.7,-5.1
CC(=O)c1ccc(NC(=O)c2ccc(NC(=O)c3ccco3)cc2)cc1,12.9*,-4.3,7.4,/
O=C(COc1ccc(/C=N/NC(=O)c2ccccc2O)cc1)Nc1ccc([N+](=O)[O-])cc1,37.4*,-0.8,30.7,-5.1
NS(=O)(=O)c1ccc(-c2ccc(/C=N/NC(=O)c3ccccc3O)o2)cc1,13.3*,-22.2,16.9,-6.6

# Compound activity as filed in PubChem.
